Screening data (PubChem)
Most compounds without a hit are left out; they make up all but 5.5% or so of the library.
a7 integrin act = qHTS for Activators of Integrin-Mediated Alleviation for Muscular Dystrophy. alpha7betagal myoblasts, beta-gal FDG fluorescence, 48 h. Potency, µM (series often up to 38.3 µM), hits mostly activators. 350,000 tested, 0.064% active. AID 624291, 2012; further: nearly all actives have a fitted effect of over 60% in size
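alpha7betagal+/- myoblasts (passage 13, 250/well) treated 48 h at 37C with compounds at 1:260 dilution of DMSO stock. Lysed, then beta-galactosidase activity read as FDG fluorescence (ex 480/em 540) after 30 min, with pre-read for autofluorescence.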
Mito fusion yeast = qHTS Assay for Small Molecule Inhibitors of Mitochondrial Division or Activators of Mitochondrial Fusion; S. cerevisiae fusion-defective mutant growth rescue, CellTiterGlo 48 h; Potency, µM (highest dose often 46.1 µM), most hits filed as activators; 320,000 tested, 0.23% active; further: nearly all actives have a fitted effect of over 45% in size
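Luminescent cell viability in 1536-well qHTS format served as the measure of rescued growth in ts fusion-mutant S. cerevisiae cultured on non-fermentable YPEG for 48 hours at 37C.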
RORgamma inh = qHTS for inhibitors of ROR gamma transcriptional activity; Drosophila S2 Gal4-RORgamma UAS-luciferase reporter, 20 h; AID 2551, 2010; Nuclear receptor ROR-gamma (Mus musculus), P51450; Potency, µM (series often up to 53.6 µM), actives largely listed as inhibitors; 310,000 tested, 5.4% active; further: nearly all actives have a fitted effect of over 60% in size
Target sequence (P51450 whole entry, looked up, the tested form may be a part): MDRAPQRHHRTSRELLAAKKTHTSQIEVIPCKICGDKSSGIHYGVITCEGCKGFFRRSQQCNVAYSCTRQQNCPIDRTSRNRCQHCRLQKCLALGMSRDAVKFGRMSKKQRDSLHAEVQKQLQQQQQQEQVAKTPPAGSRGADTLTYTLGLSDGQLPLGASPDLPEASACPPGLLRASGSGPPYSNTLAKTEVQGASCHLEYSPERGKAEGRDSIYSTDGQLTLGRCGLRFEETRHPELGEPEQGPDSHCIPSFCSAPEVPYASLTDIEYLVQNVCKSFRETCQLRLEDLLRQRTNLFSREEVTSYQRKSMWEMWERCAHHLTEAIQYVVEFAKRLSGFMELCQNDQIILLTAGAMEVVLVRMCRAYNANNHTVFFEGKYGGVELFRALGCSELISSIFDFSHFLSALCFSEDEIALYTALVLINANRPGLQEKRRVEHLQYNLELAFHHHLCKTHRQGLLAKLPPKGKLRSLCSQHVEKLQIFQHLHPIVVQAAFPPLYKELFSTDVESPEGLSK
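Schneider cells (Drosophila), stable Gal4 DBD–ROR gamma + UAS-luc; 1 hr cmpd preincubation; Cu2+ induction 700 uM final; 20 hr ambient; luminescence.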
uPA surface inh = qHTS for Inhibitors of Cell Surface uPA Generation; 330,000 tested, 0.31% active; Potency, µM (series often up to 38.3 µM), most hits filed as inhibitors; cell surface uPA generation assay, qHTS; active means well fitted inhibition curve with a large enough effect; inconclusive means small, poorly fitted or top-dose-only effect; inactive means no such curve, though single readings can be large or run the other way; tested in mouse RAW 264.7 cells; further: nearly all actives have a fitted effect of over 55% in size
Gal4-VP16 FLuc = VP16 counterscreen qHTS for inhibitors of ROR gamma transcriptional activity; 310,000 tested, 3.5% active; AID 2546, 2010; Potency, µM (highest dose often 53.6 µM), usual class: inhibitors; Drosophila S2 Gal4-VP16 UAS-luciferase, luminescence, 20 h;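 further: Gal4-VP16 expression switched on by copper sulfate through the metallothionein promoter; nearly all actives have a fitted effect of over 50% in size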
Chronic BCR inh = qHTS Assay to Find Inhibitors of Chronic Active B-Cell Receptor Signaling; Potency, µM (doses to about 46.1 µM), actives largely listed as inhibitors; 340,000 tested, 0.05% active; ABC-DLBCL IkBa-CBG/CBR reporter, luminescence ratio, 4 h; AID 493014, 2011; active means well fitted inhibition curve with a large enough effect in the signal ratio, with a control signal flat, not every such curve was filed as active; inconclusive means small, poorly fitted or top-dose-only effect, or effect the other way, or a change in a side signal; the % refers to the signal ratio
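Doxycycline induced both beetle luciferases in TMD8 lymphoma cells; IKK-driven degradation limits the IkappaBalpha-fused green signal, while red luminescence normalises for cell number and nonspecific effects. Compounds tested up to 46 uM, 4 hrs.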
Each line names hits and unclear results; the compound was inactive in the other large screens. Unless noted, the call rests on the fitted dose curve; in most records, active means well fitted curve in the direction sought with a large enough effect; inconclusive means small, poorly fitted or top-dose-only effect, or another doubt; inactive means no such curve, though single readings can be large; an effect the other way counts as inactive or inconclusive.

CC1=C(C(=O)OCc2ccccc2)C(/C=C/c2ccccc2)NC(=S)N1 (stereo unspecified)	Mito fusion yeast 16µM, RORgamma inh inconclusive, Gal4-VP16 FLuc 5.6µM
Cc1nc(C)c(C(=O)N/N=C/c2c[nH]c3ccccc23)s1	Chronic BCR inh inconclusive
O=C(NC1CCCC1)C1CCCN(S(=O)(=O)c2ccc(F)cc2)C1 (stereo unspecified)	none
O=C(/C=C/c1cccs1)NC(=S)NNC(=O)Cc1cccs1	RORgamma inh 11.2µM, Gal4-VP16 FLuc inconclusive, Chronic BCR inh inconclusive
COc1ccc(C[C@H](N)C(=O)N[C@H]2[C@@H](O)[C@H](n3cnc4c(N(C)C)ncnc43)O[C@@H]2CO)cc1	uPA surface inh 1µM, Chronic BCR inh inconclusive (no result: a7 integrin act, RORgamma inh, Gal4-VP16 FLuc)
CC1CCCC(C)N1C(=O)c1ccc(S(=O)(=O)NCc2ccco2)cc1 (stereo unspecified)	RORgamma inh inconclusive, Chronic BCR inh inconclusive
CC(C)N(C(=O)Cc1ccccc1[N+](=O)[O-])C(C)C	none
NC(=S)N=Nc1c(O)[nH]c2c(Cl)cc(Cl)cc12	none (no result: Mito fusion yeast, RORgamma inh, Gal4-VP16 FLuc, Chronic BCR inh)
CCN(CC)c1ccc(/C=N/Nc2nc3ccccc3[nH]2)c(O)c1	RORgamma inh 3.55µM, Gal4-VP16 FLuc 2.82µM, Chronic BCR inh inconclusive
CCOC(=O)c1c(NC(=S)NCC2CCCO2)sc(C)c1C (stereo unspecified)	RORgamma inh 1.58µM, Gal4-VP16 FLuc 4.47µM
N#CCN1CCC2(O)CCCCC2C1c1ccc2c(c1)OCO2 (stereo unspecified)	none
O=C(NC(=S)Nc1ccc(S(=O)(=O)N2CCCC2)cc1)c1cccs1	a7 integrin act inconclusive, RORgamma inh 4.5µM, Gal4-VP16 FLuc 13µM, Chronic BCR inh inconclusive
COc1cccc(CC(CC(=O)O)C(=O)Nc2cc(C)ccc2C)c1 (stereo unspecified)	none
CCN1C(=S)N[C@@H](c2ccccc2)C(C(=O)OC)=C1C	RORgamma inh 3.16µM, Gal4-VP16 FLuc inconclusive, Chronic BCR inh inconclusive
O=[N+]([O-])c1ccc(NC(=S)NCCc2ccc(Cl)cc2)cc1	RORgamma inh 0.63µM, Gal4-VP16 FLuc 3.5µM, Chronic BCR inh inconclusive
Cc1ccc(Cl)cc1NC(=O)C(=O)N1CCCCC1	none
CC(=O)N1N=C(c2cccs2)CC1c1ccc(Br)cc1 (stereo unspecified)	a7 integrin act inconclusive, uPA surface inh inconclusive, Chronic BCR inh inconclusive
CCOC(=O)c1cc(-c2ccccc2)n(-c2cccc(C(=O)Nc3cccc(F)c3)c2)c1C	none (no result: a7 integrin act, Mito fusion yeast, RORgamma inh, uPA surface inh, Gal4-VP16 FLuc)
CCOC(=O)N1CCC(=NNC(=O)c2cc3ccccc3cc2O)CC1	RORgamma inh 13µM, Gal4-VP16 FLuc inconclusive
O=C(NC(=S)Nc1nc(-c2ccc([N+](=O)[O-])cc2)cs1)c1ccco1	RORgamma inh 2.2µM, Gal4-VP16 FLuc inconclusive, Chronic BCR inh inconclusive
CC(C)(C)C1=CC(=O)C(=O)C(C(C)(C)C)=C1	RORgamma inh 10µM, Gal4-VP16 FLuc 12.6µM, Chronic BCR inh inconclusive
CC(C)NC(=S)N(C)C1(c2ccccc2Cl)CCCCC1=O (stereo unspecified)	none
O=c1c2ccccc2oc2ccc(NCCCn3ccnc3)cc12	RORgamma inh inconclusive, uPA surface inh 4.5µM
c1ccc(-c2cccc(N3CC[C@@]4(CCCNC4)C3)c2)cc1	none (no result: a7 integrin act, Mito fusion yeast, uPA surface inh, Chronic BCR inh)
CC(=O)c1cccc(NS(=O)(=O)c2ccc(C(=O)Nc3ccccc3)cc2)c1	RORgamma inh inconclusive, Gal4-VP16 FLuc 10µM, Chronic BCR inh inconclusive
CC1CCCC(NC(=S)NC(=O)c2ccccc2Br)C1C (stereo unspecified)	RORgamma inh 2.5µM, Gal4-VP16 FLuc 5µM, Chronic BCR inh inconclusive
O=C1N/C(=N\c2ccccn2)SC1Cc1ccc(Cl)cc1 (stereo unspecified)	RORgamma inh 2µM, Gal4-VP16 FLuc 3.16µM, Chronic BCR inh inconclusive
Cc1ccccc1C(=O)NC(=S)Nc1ccccc1C(=O)O	Chronic BCR inh inconclusive
COC1=C(OC)C(=O)C(C/C=C(\C)CC/C=C(\C)CC/C=C(\C)CC/C=C(\C)CC/C=C(\C)CC/C=C(\C)CC/C=C(\C)CC/C=C(\C)CC/C=C(\C)CCC=C(C)C)=C(C)C1=O	none (no result: a7 integrin act, Mito fusion yeast, uPA surface inh, Chronic BCR inh)
O=Nc1onc(-c2ccc([N+](=O)[O-])cc2)c1NO	a7 integrin act inconclusive, RORgamma inh 3.55µM, Gal4-VP16 FLuc 4.47µM, Chronic BCR inh inconclusive (no result: uPA surface inh)
CCN1C(=O)[C@H]2[C@@H](c3ccc(-c4ccc(F)cc4)c(OC)c3)N[C@@](CC(C)C)(C(=O)OC)[C@H]2C1=O	none (no result: a7 integrin act, RORgamma inh, uPA surface inh, Gal4-VP16 FLuc)
Cc1cccn2cc(-c3ccccc3)nc12	RORgamma inh 11.2µM
CC(=O)Oc1ccc(N(C(C)=O)S(=O)(=O)c2ccc(C)cc2C)c2ccccc12	RORgamma inh inconclusive, uPA surface inh 10µM, Gal4-VP16 FLuc inconclusive
CC(C)C[C@H](NC(=O)c1[nH]cnc1C(=O)N[C@@H](Cc1ccccc1)C(=O)OCc1ccccc1)C(=O)OC(C)(C)C	RORgamma inh 5.6µM, Gal4-VP16 FLuc 16µM, Chronic BCR inh inconclusive
CCCCn1c(=O)c(-[n+]2ccccc2)c([O-])c2ccccc21	RORgamma inh 11µM
COc1cc2c(cc1OC)C1O[C@](CCCCN3C(=O)c4ccccc4C3=O)(C2)OC2=C1C(=O)CCC2	Chronic BCR inh inconclusive (no result: a7 integrin act, uPA surface inh)
CCCN1CCCc2cc(CN(CCCN3CCOCC3)C(=O)Nc3ccc(CC)cc3)ccc21	none (no result: a7 integrin act, Mito fusion yeast, RORgamma inh, uPA surface inh, Gal4-VP16 FLuc)
Cc1cccc(CCN2C(N(C)C)=NC[C@@H]2CC(C)C)c1	uPA surface inh inconclusive (no result: RORgamma inh, Gal4-VP16 FLuc)
OCC1OC([S-])[C@H](O)C(O)C1O.[Au+] (stereo partly specified)	Gal4-VP16 FLuc 6.31µM (no result: a7 integrin act, Mito fusion yeast, uPA surface inh, Chronic BCR inh)
CC(=O)CCc1c(C)nc2ccc(C)cc2c1Cl	none
Nc1nonc1C(=O)NCCNCc1cc(Br)ccc1OCc1ccc(F)cc1	Gal4-VP16 FLuc 13µM
CCCCCN(C(=O)COC(=O)c1ccc(C)cc1)c1c(N)n(CCCC)c(=O)[nH]c1=O	none (no result: RORgamma inh, Gal4-VP16 FLuc)
O=S(=O)(O)c1cc(O)c2c(N=Nc3ccc(Nc4ccccc4)c4c(S(=O)(=O)O)cccc34)cc(S(=O)(=O)O)cc2c1	RORgamma inh inconclusive (no result: a7 integrin act, Mito fusion yeast, uPA surface inh, Chronic BCR inh)
CCN1CCN(C(=O)/C=C/c2c(F)cccc2Cl)CC1	none
CCCCCCCCCCN1CCOCCOCCN(CCCCCCCCCC)CCOCCOCC1	none (no result: a7 integrin act, Mito fusion yeast, uPA surface inh, Chronic BCR inh)
Oc1ccccc1-c1n[nH]c(=S)n1Cc1ccccc1	a7 integrin act inconclusive, RORgamma inh 11.2µM, Chronic BCR inh inconclusive
Nc1ccccc1C#Cc1ccc([N+](=O)[O-])cc1	a7 integrin act inconclusive (no result: Mito fusion yeast, RORgamma inh, Gal4-VP16 FLuc, Chronic BCR inh)
COc1ccc(S(=O)(=O)NC(CC(=O)O)c2ccco2)cc1 (stereo unspecified)	Chronic BCR inh inconclusive
Cc1cc(C)nc(N=Nc2c(O)n(Cc3ccc(Cl)cc3)c3ccccc23)n1	RORgamma inh 5.6µM, Gal4-VP16 FLuc 3.5µM
O=C(NN=C1C2CC3CC(C2)CC1C3)c1ccccc1O	a7 integrin act inconclusive, RORgamma inh 13µM, Chronic BCR inh inconclusive
